# Over roughly 25,000 sequences, “ln(normalized median fluorescence intensity)” has its median near 9.3; the highest 2% begin near 10. Shown is part of a subset that was picked to be rich in the highest values.
# Test system: PF3D7_0420300 AP2 domain 1 (GST-tagged)
# Experiment: gcPBM binding intensity (ln(normalized median fluorescence intensity)); higher = stronger DNA binding
# Outline: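 The binding buffer was 1× PBS containing 1% milk, 0.2 mg/ml BSA, 0.5% salmon testes DNA and 0.03% Triton X-100. In it, GST-tagged P. falciparum DNA-binding domains expressed in E. coli were applied for 1 h to an Agilent 4 × 180k array of primer-extended double-stranded 36-bp intergenic genomic probes plus negative controls. Binding intensity, read with Alexa488 anti-GST antibody and a 488 nm scan, is the highest Masliner-normalised natural-log median intensity across replicate spots of either probe orientation.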
row,Sequence,gcPBM binding intensity (ln)
1,CATACCTATAGACACACACACACACGCACGCACAAA [CACACA_site6374],10.2
2,TATAAATAAATAAACACACACAAATAAAATAAAAAA [CACACA_site7623],10.1
3,CACAAAAAGAAACACACACACATATATATTTATTAT [CACACA_site3646],10.1
4,TAAATAAATAAAAAAACACACATATATATATATATA [CACACA_site4029],9.51
5,TGTAAATATATATATACACACACACCGAAGCAATAG [CACACA_site8960],10.1
6,AAAATACCCGGACACACACACATATATATATATATT [CACACA_site6137],9.96
7,ATAGTATACGGACACACACACACACCGATATATATA [CACACA_site5032],10.3
8,TAATAAAAAATATATACACACAAATAAATAAATAAA [CACACA_site4037],9.83
9,AAAAAAAAAAGACACACACACATATAAATATAAATA [CACACA_site6899],10.2
10,TTTTGTCTTATATGTTGTACAACGTAAACAAAAAAA [XGTACX_site4412],8.84
11,AAAAATAAATAAGACACACACAAAAAAAAAAAAAAA [CACACA_site1432],9.54
12,AAAAAATTCATATATACACACACGCACATATATATA [CACACA_site4226],9.84
13,TATTTTATTTCAAATCTTAATAATTGTAATTCTTCA [XGTACX_negctrl_site442],8.91
14,GTACTTGTATTATGCACACATATAATTAAACATATA [CACACA_site3312],9.41
15,TAGATACATACACGCACACACATATATAAATAAATA [CACACA_site6157],9.85
16,ATTTACATTCACTTATGTACTTATATAATTTTATTT [XGTACX_site8150],9.54
17,AAATAAATAATAAATAAATAAATAAAATACCAAATA [GTGCAC_negctrl_site620],9.6
18,AAAAGAGAAATGGGCACACACACACCGATTATATAT [CACACA_site4942],10.2
19,ATTATAATTACTCTAGTGCATTATAAATATGAATAA,8.93
20,GTTACACCAACAAACACACACACACCCACCCACAAA [CACACA_site2427],10.2
21,ATAAATAATATAAATACACACTAAAAAAAATATATA [CACACA_site4456],9.7
22,CCCATGTAATATTAAACACACACTCATATAACACAA [CACACA_site7906],9.71
23,AAAATAAAAAGAAAAAGAAAAAAGGGGGGGTAGGGG [CACACA_negctrl_site1048],10.2

row,Sequence,gcPBM binding intensity (ln)
1,GTAAAATTTACATAGAGTACTTATATTTTTTTCTGC [XGTACX_site3414],8.96
2,CAAACAAACGGACACACACACACACCCAAAAATGAT [CACACA_site5363],10.1
3,TAAAAAAGTTATATTACACACTTTATTGGTTAACTT [CACACA_site653],9.35
4,GTACATATAAATATTACACACATTTTCATTTTTAAC [CACACA_site1986],9.56
5,CACGCGCACGAACACACACACACACGCATATAAATA [CACACA_site7103],10.3
6,TAAAAAAAAATATATAAACACACATATTTATATACA [CACACA_site8469],9.36
7,AATAAAAAGAAACACACACACACACCCATATATATA [CACACA_site3589],10.2
8,TATATATTATATAAATAAATAAATATATATATTTAT [TGCATGCA_negctrl_site270],8.94
9,AGGAATATCGAAAACTGTACTTGTATGTTTCATAAA [XGTACX_site6143],9.02
10,TACCAAAAGAAACACACACACAAAATATATAAATAT [CACACA_site1869],10.2
11,TATATATATATATACACACACACACCCATATATATA [CACACA_site2538],10
12,TTAATTATATTATGCACACACAATTGGAAAAAAAAT [CACACA_site1958],9.64
13,ATAAATATCATATATATACACACGTAATACATAATA [CACACA_site4001],9.56
14,AATACTCAAAAGAATCGTACAAACAACACTCCCACG [XGTACX_site7564],9.4
15,GATAAATTAAAACACACACACATATATATATATATA [CACACA_site3962],9.67
16,TACAGACATAGACACACACACACGCATAAAAAAAAA [CACACA_site6820],10.1
17,TAATTAACAAACTATAGTACACAAAATACTTCATAT [XGTACX_site6375],9.44
18,TGTTATATCAATAATATATAATAATACCCTTCTTTT [CACACA_negctrl_site1682],9.06
19,GTATCAAAAGAATACACACACACATACAGATATATA [CACACA_site5975],10.1
20,CATATACACGAACACACACACACACGCACAAAAAAA [CACACA_site6376],10.2
21,AAAAAAAAAAAAAACACACACACACCCATACAAAAT [CACACA_site1446],10.1
22,TATATAAATAGACACACACACATATAAATATAAATA [CACACA_site6503],10.1
23,TATACATACCCACCCACACACAAAAAAAAAAAAAAA [CACACA_site4632],9.68

row,Sequence,gcPBM binding intensity (ln)
1,AGAAAAAAACAACATGCACACGCACCCACAAAAAAA [CACACA_site7908],9.71
2,AACACAGATAAATTAACACACACACCCATATATATA [CACACA_site9310],10.1
3,CATACTGTTATAAAATGTACGCATATACACACACAT [XGTACX_site7256],9.89
4,CACATACAGACATACACACATACACATATACGCATA [CACACA_site1745],9.86
5,AAAAAAAAAAAAAGTACACACATACCTATAAATATA [CACACA_site6937],9.8
6,TACACCCATGGACACACACACACGCATAAAAAAAAA [CACACA_site4933],9.93
7,TATGCAAGGAACCACACACACACACCCAAATGTATA [CACACA_site750],10.1
8,TTTTTTTTTTTTTGTAGTACATTATGTATATTTTTA [XGTACX_site7810],9.23
9,TGTATTAACAAAAAGGTGCGGATATATATAAAAAAT [GTGCAC_site9473],9.61
10,GTTTGGTGGTGTTTTGGTACGTACGGGGGTGTATGT [XGTACX_site1211],10.1
11,AAACTTGTAAGAAACACACACACACGCATATAAATA [CACACA_site6518],10
12,TACATAAATTAAAACACACACACACTAATAAAAAAA [CACACA_site8712],10.1
13,ATTTTTATTTTATATACACACAATAATAATATAATA [CACACA_site4015],9.39
14,CCTATAAATGCATTCACACATATATATTTATATTAT [CACACA_site6086],9.26
15,CCTTTATTAAATAAATGTACATATTTTTGTGTTCTT [XGTACX_site2052],9.4
16,TTATTAATTATATATAGTACACATTTCACAGATGGG [XGTACX_site2349],9.2
17,CACAAAAATAAACACACACACATATATATTTATTAT [CACACA_site5923],10.2
18,AACACCCACAGACACACACACAAAAATGATTAAAAA [CACACA_site2433],9.83
19,GGCAACATTTGAAACACACACACATACAAACAAACA [CACACA_site3307],9.97
20,AACACCCAAAAACACACACACATACATACATACATA [CACACA_site4411],9.98
21,GATATATATTAATATACACACACACCGATATATATA [CACACA_site8462],10
22,AGATATTTATTGAGTGCATGTTATAAAGGGAAAAAA [TGCATGCA_site88],9.32
23,GGAACTTATTTTTATACACACATATGTGCATATTAT [CACACA_site629],9.68

row,Sequence,gcPBM binding intensity (ln)
1,CATATTTGGAAACACACACACATATTTATATATATA [CACACA_site3569],9.95
2,ATATATATTTTATACGCATGTAATTATTATGTGGTC [TGCATGCA_site45],9.29
3,TTAAACTTGAAACACACACACACACCCATATAAAAA [CACACA_site758],10.1
4,AATATATATATATGTACACACTCCAATACATATACA [CACACA_site2682],9.42
5,AAATTATAAATAATTTGTACATAAAAATTGGTAAAG [XGTACX_site5197],9.07
6,CATTAAACCGTGGGAGCACACACACCCACCCACCCA [CACACA_site8000],9.87
7,ATTATAAATATATTTTGTACTTAAAAGGAAAAAAAA [XGTACX_site55],9.02
8,CTAGCAAATACATACACACACACACCCATACATATA [CACACA_site3496],10.3
9,AAAAAAAATACATACACACACACACGCACATATATA [CACACA_site7645],10.4
10,AATAAAAACAAACAAAAAAACAAATAAATAAATAAA [CACACA_negctrl_site483],9.65
11,TACAGATACAGATACACACACACACCGAAATAAATA [CACACA_site4865],10.3
12,TTATCCTTGTAACAATGTACACATTATTTAATACTT [XGTACX_site1830],9.29
13,CACAAAAAAAATTATACACACACACCCATATATATA [CACACA_site8255],9.99
14,AATATATAGCTAAAAACACACAAATATATACGCATA [CACACA_site3608],9.69
15,TACATACACAGACACACACACATATAAATATAAATA [CACACA_site7641],9.95
16,TTTTTTTTTTATTTTGCACACTTCTAATTTAGTTCT [CACACA_site5828],9.45
17,ATACTAAATGAACACACACACATATAGATTTATAAC [CACACA_site6200],10.2
18,AAACAAAAAATATATACACACTAAACATAAAAAAAA [CACACA_site4185],9.83
19,ATAAATAAAGGACACACACACACACTAATAAAAAAA [CACACA_site8840],10.3
20,TATTAATACAGACACACACACACACCCAATAAAATA [CACACA_site243],10.1

# Source: the supplement of paper PMC11417369
